Assay [1] has as its target Transcription factor E2F1 (Homo sapiens) (UniProt Q01094). Put plainly: ATG_E2F_CIS: Attagene CIS-FACTORIAL HepG2 Assay for human E2F Transcription Factor 1 (AID 2282935). The following applies: HepG2 Attagene cis-reporter, E2F reporter RNA transcripts; actives raise or lower the signal. A digest of the protocol: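 Cis-element reporter mRNA induction in transiently transfected HepG2, 24 h exposure. Activity fitted in both directions relative to DMSO negative control.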

Assay [2] in a line: ATG_E_Box_CIS: Attagene CIS-FACTORIAL HepG2 Assay for human Enhancer Box (E-box) (AID 2282936). The following applies: HepG2 E-box cis-reporter transcription, actives raise or lower the signal. A digest of the protocol: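 Cells: HepG2 (human liver), transient MRTU transfection. Exposure 24 h. RNA → oligo(dT) RT → PCR → 6-FAM label → HpaI → CE. Activity fitted both directions relative to DMSO.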

Assay [3] in a line: ATG_M_61_CIS: Attagene CIS-FACTORIAL HepG2 Assay for M61 Transcription Factor (Internal Marker) (AID 2282937). The following applies: HepG2 Attagene CIS-FACTORIAL M61 internal marker reporter; actives raise or lower the signal. The method in brief: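 Multiplexed reporter mRNA assay, HepG2 human hepatoma cells, 24 h treatment. Signal: FAM-labelled, HpaI-digested RT-PCR fragments by CE. Fit: bidirectional, baseline DMSO.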

Assay [4] can be described thus: ATG_EGR_CIS: Attagene CIS-FACTORIAL HepG2 Assay for human Early Growth Response 1 (EGR1) (AID 2282938). The following applies: HepG2 Attagene CIS-FACTORIAL EGR reporter mRNA; actives raise or lower the signal. The method in brief:
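Multiplexed cis-reporter system in human hepatoma HepG2 cells, transiently transfected. Cells are dosed for 24 h; reporter transcripts are amplified, fluorescently tagged and sized by capillary electrophoresis, with DMSO as negative control.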

Assay [5] can be described thus: ATG_M_19_CIS: Attagene CIS-FACTORIAL HepG2 Assay for M19 Transcription Factor (Internal Marker) (AID 2282939). The following applies: HepG2 Attagene CIS-FACTORIAL M19 internal marker reporter; actives raise or lower the signal. A digest of the protocol: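 Internal marker readout, fitted in both directions against DMSO, from HepG2 cells carrying transfected cis-element reporter constructs; RT-PCR and capillary electrophoresis of reporter mRNA after 24 h exposure.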

A short description of assay [6]: ATG_ERE_CIS: Attagene CIS-FACTORIAL HepG2 Assay for Estrogen Response Element (ERE) (AID 2282940). The following applies: HepG2 ERE cis-reporter, Attagene RNA transcript; actives raise or lower the signal. The method in brief:
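After 24 h compound treatment, RNA from transfected HepG2 cells was reverse-transcribed, reporter cDNA PCR-amplified, FAM-labelled, HpaI-cut and resolved by capillary electrophoresis. ERE-driven cis reporter transcripts reflect endogenous factors; gain or loss scored against DMSO.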

The nature of assay [7]: ATG_Ets_CIS: Attagene CIS-FACTORIAL HepG2 Assay for human Erythroblast Transformation Specific (ETS) (AID 2282941). The following applies: HepG2 ETS cis-reporter transcription, actives raise or lower the signal. The method in brief: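 Steps: transfect HepG2 with multiple reporter units; treat compound 24 h; isolate RNA, DNase-treat, reverse-transcribe; PCR-amplify, label with 6-FAM, digest with HpaI; separate by capillary electrophoresis. Activity fitted both directions versus DMSO.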

Assay [8] has as its target Hepatocyte nuclear factor 3-beta (Homo sapiens) (UniProt Q9Y261). The experiment in a line: ATG_FoxA2_CIS: Attagene CIS-FACTORIAL HepG2 Assay for human Forkhead box A2 (FOXA2) (AID 2282942). The following applies: HepG2 cis-reporter transcription factor activity, 24 h; actives raise or lower the signal. A digest of the protocol: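 Multiplexed cis-element reporter assay in transiently transfected HepG2. Twenty-four hours post-dosing, RNA was reverse-transcribed, amplified, FAM-labelled, HpaI-digested and separated by CE. Activity gain or loss relative to DMSO.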

Assay [9] is described as follows: ATG_FoxO_CIS: Attagene CIS-FACTORIAL HepG2 Assay for human Forkhead box O (FoxO) (AID 2282943). The following applies: HepG2 Attagene cis-reporter, FoxO element, mRNA; actives raise or lower the signal. The method in brief:
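Endogenous transcription factor activity read from multiplexed cis-promoter reporter transcripts in transiently transfected HepG2, 24 h after dosing. Reporter RNA measured via RT-PCR plus capillary electrophoresis of FAM-labeled products; gain or loss relative to DMSO.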

The nature of assay [10]: ATG_GATA_CIS: Attagene CIS-FACTORIAL HepG2 Assay for human GATA Binding Protein (AID 2282944). The following applies: HepG2 GATA cis-element reporter, Attagene multiplex mRNA; actives raise or lower the signal. The method in brief:
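Reporter transcripts from a GATA cis-regulated unit, among multiplexed reporters in transfected HepG2 cells, were measured by RT-PCR with capillary electrophoresis after 24 h dosing. Induction or loss scored relative to DMSO.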

The text below walks through data of PubChem BioAssay (EPA / NIEHS).

The source made the active and inactive calls. How the source made its calls: active means hit-call score of the fitted dose curve at least 0.9, where 1 is the maximum; inactive means score below 0.9.

Sequence of Transcription factor E2F1 (Homo sapiens) (Q01094 whole entry, looked up): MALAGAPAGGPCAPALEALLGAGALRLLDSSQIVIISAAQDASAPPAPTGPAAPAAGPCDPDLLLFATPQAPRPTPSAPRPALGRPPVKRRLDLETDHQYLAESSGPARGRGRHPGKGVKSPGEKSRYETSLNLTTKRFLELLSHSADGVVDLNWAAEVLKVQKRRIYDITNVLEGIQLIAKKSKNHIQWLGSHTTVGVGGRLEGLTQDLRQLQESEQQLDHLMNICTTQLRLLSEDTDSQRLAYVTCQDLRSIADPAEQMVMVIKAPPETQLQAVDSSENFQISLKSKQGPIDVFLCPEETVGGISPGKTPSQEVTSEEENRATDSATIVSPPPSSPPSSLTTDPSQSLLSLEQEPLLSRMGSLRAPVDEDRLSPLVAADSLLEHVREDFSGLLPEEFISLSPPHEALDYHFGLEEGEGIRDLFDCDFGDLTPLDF
Sequence of Hepatocyte nuclear factor 3-beta (Homo sapiens) (Q9Y261 whole entry, looked up): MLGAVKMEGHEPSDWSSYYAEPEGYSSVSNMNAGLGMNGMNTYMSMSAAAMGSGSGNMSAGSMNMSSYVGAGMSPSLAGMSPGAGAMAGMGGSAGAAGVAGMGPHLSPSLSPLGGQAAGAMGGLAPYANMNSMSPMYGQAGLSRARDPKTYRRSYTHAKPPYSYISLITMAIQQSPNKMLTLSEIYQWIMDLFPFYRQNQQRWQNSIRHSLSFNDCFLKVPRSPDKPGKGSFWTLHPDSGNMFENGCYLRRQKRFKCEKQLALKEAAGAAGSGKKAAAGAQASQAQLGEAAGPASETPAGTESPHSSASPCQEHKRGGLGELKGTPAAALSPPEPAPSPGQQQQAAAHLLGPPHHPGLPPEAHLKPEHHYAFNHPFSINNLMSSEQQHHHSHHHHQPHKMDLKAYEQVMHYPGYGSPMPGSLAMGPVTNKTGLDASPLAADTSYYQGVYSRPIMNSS

Take `CCCCC(CC)COS(=O)(=O)O` (stereo not given): the call in assay [1], in assay [2], in assay [3], in [4], in assay [5] and in [6] was inactive. In addition, the call in assay [7], in [8], in assay [9] and in [10] was inactive.
`COc1nccnc1CC(C)C`: the molecule was called inactive in [1], in [2], in assay [3], in assay [4], in assay [5] and in assay [6]. For the same molecule, the molecule was classed as inactive in assay [7], in [8], in [9] and in [10].
Consider `O=C1CCCCCCCCCCCN1`, for which the outcome in assay [1], in [2], in [3], in assay [4], in assay [5] and in assay [6] was inactive. Besides, the result in assay [7], in assay [8], in [9] and in [10] was inactive.
On to `CCCCC(=O)O`, for which the result in assay [1], in [2], in assay [3], in assay [4], in assay [5] and in assay [6] was inactive. Also, the molecule was called inactive in [7], in assay [8], in assay [9] and in assay [10].
Consider `CCc1cccc(C)c1N(C(=O)CS(=O)(=O)O)C(C)COC` (stereo not given), for which the call in [1], in [2], in assay [3], in assay [4], in assay [5] and in assay [7] was inactive. Further, the outcome in assay [8], in assay [9] and in assay [10] was inactive. Also, in [6], the half-maximal activity concentration (AC50) is 27.5 µM (active).
In the case of `C=C(C)OC(C)=O`, the result in assay [1], in assay [2], in assay [3], in [4], in assay [5] and in assay [6] was inactive. The result in assay [7], in assay [8], in [9] and in assay [10] was inactive.
Turning to `Cc1noc(NS(=O)(=O)c2ccc(N)cc2)c1C`, the molecule was classed as inactive in [1], in assay [2], in assay [3], in assay [4], in assay [5] and in assay [6]. Further, the call in assay [7], in [8], in assay [9] and in assay [10] was inactive.
With `C=C(C)C1CC=C(C)C(OC(C)=O)C1` (stereo not given), the outcome in [1], in assay [2], in [3], in [4], in [5] and in assay [6] was inactive. In addition, the result in assay [7], in [8], in assay [9] and in assay [10] was inactive.
Take `Nc1ccc(Cl)c(N)c1`: the molecule was classed as inactive in assay [1], in [2], in [3], in [4], in [5] and in [6]. In addition, the result in assay [7], in assay [8], in [9] and in assay [10] was inactive.
Regarding `CC(C)(c1ccccc1)c1ccc(Nc2ccc(C(C)(C)c3ccccc3)cc2)cc1`, the molecule was called inactive in [1], in [2], in assay [3], in assay [4], in assay [5] and in assay [6]. Besides, the molecule was called inactive in assay [7], in assay [8], in [9] and in [10].
`CCCCCCO`: the result in assay [1], in assay [2], in [3], in assay [4], in [5] and in assay [6] was inactive. The molecule was classed as inactive in [7], in [8], in [9] and in assay [10].
As to `CCCCCCCCCCCC(=O)OCC`, the result in assay [1], in assay [2], in assay [3], in assay [4], in assay [5] and in assay [6] was inactive. The result in assay [7], in assay [8], in assay [9] and in [10] was inactive.
For `CCCCCCCCCCCCc1ccc(O)cc1`, the molecule was called inactive in [1], in assay [2], in [3], in assay [4], in assay [5] and in assay [7]. For the same molecule, the molecule was classed as inactive in assay [8], in assay [9] and in assay [10]. For the same molecule, the AC50 in assay [6] was 0.146 µM (active).
`CCCCC(CC)COC(=O)/C=C/c1ccc(OC)cc1` (stereo not given): the molecule was called inactive in [1], in [2], in [3], in [4], in assay [5] and in [6]. Also, the outcome in assay [7], in [8], in [9] and in [10] was inactive.
On to `Cn1cccc1`, for which the molecule was called inactive in [1], in assay [2], in assay [3], in assay [4], in [5] and in assay [6]. For the same molecule, the result in [7], in [8], in assay [9] and in assay [10] was inactive.
In the case of `CC(C)c1ccc2ncccc2c1`, the result in assay [1], in assay [2], in [3], in assay [4], in assay [5] and in assay [6] was inactive. In addition, the molecule was called inactive in assay [7], in [8], in assay [9] and in [10].
As to `CC(C)[N+](C)(CCOC(=O)C1c2ccccc2Oc2ccccc21)C(C)C`, the call in assay [1], in assay [2], in [3], in assay [4], in assay [5] and in assay [6] was inactive. Further, the molecule was classed as inactive in assay [7], in assay [8], in [9] and in assay [10].
As to `CCOC(=O)[C@H](O)[C@@H](O)C(=O)OCC`, the molecule was classed as inactive in [1], in [2], in assay [3], in [4], in assay [5] and in assay [6]. Moreover, the molecule was classed as inactive in assay [7], in assay [8], in assay [9] and in assay [10].
Regarding `C=CC(=O)OCCCCCCOC(=O)C=C`, the result in assay [1], in assay [3], in assay [5], in assay [6], in assay [7] and in assay [8] was inactive. Also, the molecule was classed as inactive in assay [9] and in assay [10]. Besides, the figures for the concentration at half-maximal activity (AC50) in assay [2] and in [4] were 100 µM (active) and 66.6 µM (active), respectively.
Take `COc1cc(C)ccc1O`: the outcome in assay [1], in assay [2], in assay [3], in assay [4], in [5] and in assay [6] was inactive. Further, the molecule was classed as inactive in [7], in [8], in assay [9] and in assay [10].
`N#CC1(N)CCCCC1`: the outcome in [1], in assay [2], in [3], in assay [4], in assay [5] and in [6] was inactive. The molecule was classed as inactive in assay [7], in assay [8], in assay [9] and in assay [10].
For the molecule `CN(C)c1ccc2nc3ccc(=[N+](C)C)cc-3sc2c1`, the outcome in assay [1], in assay [3], in assay [4], in assay [5], in [6] and in [7] was inactive. For the same molecule, the outcome in assay [8], in [9] and in assay [10] was inactive. In addition, the AC50 in assay [2] is 16.7 µM (active).
`CC1(C)CC(O)CC(C)(C)N1[O]`: the call in assay [1], in [2], in assay [3], in [4], in [5] and in [6] was inactive. Besides, the molecule was classed as inactive in assay [7], in [8], in [9] and in assay [10].
`Oc1c(Cl)cc(Cl)c(Cl)c1Cl`: the molecule was classed as inactive in assay [1], in assay [2], in [3], in assay [5], in assay [6] and in [7]. Moreover, the call in [8], in assay [9] and in [10] was inactive. For the same molecule, in [4], the concentration at half-maximal activity (AC50) is 100 µM (active).
For the molecule `C=CCCCCCCCCO`, the call in [1], in [2], in assay [3], in assay [4], in assay [5] and in assay [6] was inactive. In addition, the molecule was called inactive in assay [7], in assay [8], in assay [9] and in [10].
Turning to `C=CCCCCCCCCOC(C)=O`, the molecule was called inactive in assay [1], in assay [2], in assay [3], in [4], in [5] and in assay [6]. Also, the molecule was classed as inactive in [7], in assay [8], in assay [9] and in assay [10].
